According to PubChem BioAssay (NCATS):
The other results are listed elsewhere or left out. A call without a number means that no potency is given here. Records with an inconclusive call do not appear. Active and inactive are the calls of the source. The call rests on the fitted dose curve.

test system: Hepatitis C virus NS3/4A protease; assay: Selectivity profile for inhibitors of NSP2Pro chikungunya virus (CHIKV): NS34A-HCV Counterscreen (AID 1964106); settings: HCV NS3/4A protease biochemical counterscreen; series mostly up to 50.9 µM; further: nearly all actives have a fitted effect of over 55% in size
Excerpt: PI: Natalia J. Martinez Ph.D.
National Center for Advancing Translational Sciences (NCATS),
National Institute of Health (NIH), Rockville, Maryland
Chikungunya virus (CHIKV) is a mosquito-borne RNA virus that has emerged as one of the most important global arboviral threats in the last decade. Although the first CHIKV vaccine has recently been FDA approved for use in healthy adults at increased risk, to date, there are no available antiviral drugs for CHIKV infection. CHIKV nsP2 protease plays a crucial role in the processing of the viral polypeptide precursor to release enzymes required for viral replication, thus making it a promising drug target for antiviral discovery. Here, we established a high-throughput pipeline to identify small molecule inhibitors of nsP2 proteolytic activity. The pipeline is composed of a suite of 1,536-well in vitro assays to support quantitative high-throughput (qHTS) screening campaigns. Specifically, we developed a fluorescence resonance energy transfer (FRET)-based assay using a fluorogenic peptide substrate encompassing an endogenous cleavage site and purified recombinant protease domain (nsP2pro). Using this assay, we interrogated ~37,000 small molecules, including those in drug repurposing libraries as well as chemically diverse and medicinal chemistry-friendly compounds. Hits were selected for follow-up validation against full-length nsP2 and an additional peptide. FRET-based 1,536-well assays for papain, hepatitis C virus NS3-4A, and human furin proteases were implemented to characterize compound selectivity. […] Novel compounds were identified to be potential nsP2 inhibitors and molecular docking analyses were performed to explain the binding mode of selected hits. In vitro antiviral activity was evaluated against a subset of compounds using a high-throughput CHIKV infection assay. To our knowledge, the pipeline presented here is unprecedented for CHIKV antiviral discovery research.
PROTOCOL TABLE (as described by Inglese J, Shamu CE and Guy RK. 2007)
SEQUENCE No. (e.g., 1, 2, 3, etc.); […] (e.g., Cells, Incubation, Reagent, etc.); VALUE; DESCRIPTION.
1; Enzyme; 2 uL; 1,536-well solid-bottom, black plate (Greiner Bio One).
2; Compounds; 20 nL; Echo 655 acoustic dispenser (Beckman Coulter).
3; Incubation; 15 min; room temperature in the dark.
4: Reagent; 2 uL; Ac-DE-[Lys(5-TAMRA)]-EE-[Abu-psi(COO)Ala]-S-[Lys(ECLIPSE-7)]-amide.
5; Detection; Fluorescence; time 0, ViewLux microplate reader (PerkinElmer) 525 nm excitation, 598/25 nm emission
6; Incubation; 15 min; room temperature
7; Detection; Fluorescence; time 15; ViewLux microplate reader (PerkinElmer), 525 nm excitation, 598/25 nm emission.
NOTES (numbers refer to sequence numbers above).
1. Two microliter of NS3-4A HCV enzyme solution (5 nM final concentration) in assay buffer (20 mM Tris-HCl pH 8.0, 150 mM NaCl, with 0.01% Tween 20) were dispensed into a 1,536-well solid-bottom black plate (Greiner Bio One) using the Kalypsys Pintool Station.
2. Twenty nanoliter of compounds, positive control Aprotinin (50 uM final concentration), or neutral control DMSO were transferred to the assay plates. Compounds in counter-screen assays were tested at 11 concentrations, 1:3 dilution points from 25 uM to 0.42 nM.
3. The assay plates were incubated in the dark for 15 min.
4. After incubation, 2 uL of 0.625 uM substrate (Ac-DE-[Lys(5-TAMRA)]-EE-[Abu-psi(COO)Ala]-S-[Lys(ECLIPSE-7)]-amide) in assay buffer (for NS3-4A assay) was added using the Kalypsys Pintool Station.
5-7. Plates were immediately read at time 0 then covered with stainless steel gasket lids and incubated for 15 min at room temperature in the dark. Fluorescence intensity in the assay plates were again read after incubation using the ViewLux imager equipped with Tamara fluorescence optics. The change in fluorescence intensity over the 15-min reaction period was normalized against DMSO and inhibitor controls as described below.
[…]
Potency means the concentration at half of the fitted maximal effect.

| Compound | Potency |
| --- | --- |
| CCOc1ccc(NC(=O)c2c(NC(=O)Cc3ccccc3)sc3c2CCCCC3)cc1 | inactive |
| O=C(O)c1cccc(-n2[nH]c(-c3ccccc3)cc2=O)c1 | inactive |
| CO[C@]1(NC(=O)CSC(F)F)C(=O)N2C(C(=O)O)=C(CSc3nnnn3CCO)CO[C@H]21 | inactive |
| CCOc1ccc(NC(=O)c2c(NC(=O)Cc3ccccc3)sc3c2CCC(C)C3)cc1 (stereo unspecified) | inactive |
| CC(=O)N[C@@H](C(=O)O[C@H]1CCC(C)(C)[C@@H]2CCC3=C(COC3=O)[C@@]12C)C(C)C | inactive |
| COC([CH2][Hg])CNC(=O)c1ccccc1OCC(=O)O (stereo unspecified) | 1.63 µM (active) |
| C[C@@H]1C[C@@H](O)[C@@]23CO[C@]2(CO)C[C@@H](O)CC3[C@@]12CC(c1ccoc1)OC2=O (stereo partly specified) | 11.3 µM (active) |
| Cn1nnnc1Sc1ncnc2n[nH]c(-c3cccc(S(C)(=O)=O)c3)c12 | 316 µM (active) |
| C[C@@H]1O[C@@H](O[C@@H]2[C@@H](O)[C@H](OCCc3ccc(O)c(O)c3)O[C@H](CO[C@@H]3O[C@H](CO)[C@@H](O)[C@H](O)[C@H]3O)[C@H]2OC(=O)/C=C/c2ccc(O)c(O)c2)[C@H](O)[C@H](O)[C@H]1O | inactive |
| CCC(C)C(=O)OC1C(C)C2(O)C(C=C(CO)CC3(O)C(=O)C(C)=CC32)C2C(C)(C)C12OC(=O)C(C)C (stereo unspecified) | inactive |
| Cc1c(S(=O)(=O)O)oc2c1C(=O)C(=O)c1c-2ccc2c1CCCC2(C)C | inactive |
| N#CSc1cc(SC#N)c(N)nc1N | inactive |
| C=Cc1c(C)c2cc3nc(cc4[nH]c(cc5nc(cc1[nH]2)C(C)=C5CCC(=O)O)c(CCC(=O)OC)c4C)[C@@]1(C)C3=CC=C(C(=O)OC)[C@H]1C(=O)OC | inactive |
| CCOc1ccc(N(Cc2ccccc2)C(=O)c2nc(S(C)(=O)=O)ncc2Cl)cc1 | inactive |
| C=CC(=O)c1ccc2ccccc2c1 | inactive |
| CC1=C(/C=C/C(C)=C/C=C/C(C)=C/C=C/C=C(C)/C=C/C=C(C)/C=C/C2=C(C)CCCC2(C)C)C(C)(C)CCC1 | inactive |
